The test system of the assay is MDA-MB-468 breast. The experiment in a line: NCI-60 one-dose screen, 48 h (100 = growth as untreated, 0 = no growth, -100 = all killed). The following applies: 10 µM unless noted.

“And” between values parts separate entries of the source, which are not always exact repeats. Identical values can stand only once. Compounds without any hit were thinned out: in the full panel of roughly 83,000, 20% have a hit.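 Percent growth is the endpoint: 0 to 100 indicates growth inhibition (40 means 60% inhibition), 0 means no net growth, and negative values indicate cell death.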 The source made the active and inactive calls. Rule for the calls: active = growth percent below 10; inactive = the rest.

As to `COc1ccc(-c2nc([C@@H](C)Sc3nc(N)cc(N)n3)c(C)s2)cc1OCCN1CCOCC1`, the growth was 92.7% (inactive). As to `C=COC(=O)CCOCC(CC)CCCC` (centres undefined), the growth is 104% (inactive). On to `COc1ccc(/C=C/C(=C/c2c(O)[nH]c3cc(Br)ccc23)N=O)cc1`, for which the growth is 114% (inactive). For `COC(=O)c1ccc(NC(N)=NCCC(C)(C)c2ccc(C(F)(F)F)cc2)nc1`, the growth is -14.2% (active). As to `CC1(CO)CCCC1NCCNC1CCCC1(C)CO` (centres undefined), the growth is 104% (inactive) and 95.5% (inactive). With `O=C1CC(c2ccc(Cl)cc2)c2ncn(-c3cccc(Cl)c3)c2N1` (centres undefined), the growth was 41.3% (inactive). As for `O=[N+]([O-])c1ccc(Oc2cccc(C(F)(F)F)c2)c([N+](=O)[O-])c1`, the figure is -8.95% (active).

On to `COc1cc(C2CC(c3ccc(Nc4ccnc5cc(Cl)ccc45)cc3)=NN2c2ccccc2)cc(OC)c1OC` (centres undefined), for which the growth was 44.6% (inactive). With `N#Cc1c(-c2cccs2)cc(-c2cnccn2)nc1SCC(=O)N/N=C/c1ccccc1`, the growth is 9.18% (active). As for `O=C(Nc1ccccc1N1CCCC1=O)c1oc2ccc(F)cc2c1-c1cnn(-c2ccccc2)c1`, the figure is 51.1% [50 µM] (inactive).

On to `CC(C)NCCCNC1=C(Cl)C(=O)c2ccccc2C1=O`, for which the growth is 34.6% (inactive). On to `N=C(N)SCc1cccc2c(CSC(=N)N)cccc12`, for which the growth was 108% (inactive).

With `Cl[C@@H]1CCO[C@H](c2cc3ccccc3c3ccccc23)C1`, the growth was 93.4% (inactive).

As to `C#CC(F)(F)[C@]1(O)CCC2C3CCC4=CC(=O)CCC4=C3[C@@H](c3ccc(N(C)C)cc3)C[C@@]21C` (some centres undefined), the growth is 101% (inactive). For the compound `Clc1ccc2c(c1)c(-c1ccccc1)nc1nncn12`, the growth is 110% (inactive). Then `CC/C(Cc1ccccc1)=C(\c1ccc(OCCCN(C)C)cc1)c1ccc(OC(=O)NCc2ccccc2)cc1`, with 56.8% (inactive). Then `CC(=O)OC[C@H](O)[C@@]1(O)CC[C@H]2[C@@H]3CCC4=CC(=O)CC[C@]4(C)[C@H]3[C@@H](O)C[C@@]21C`, with 112% (inactive); and `CCOC(=O)n1cc(-c2nonc2-c2cn(C)c3ccccc23)c2ccccc21`, with 13.1% (inactive); and `CN(C)c1ccc(CNCCO)cc1`, with 105% (inactive). Consider `COC1=CC(c2ccc[nH]2)=N/C1=C\c1[nH]c(C)c(CC(=O)NCc2ccccc2)c1C`, for which the growth is 27.3% (inactive). On to `C[C@@H]1C[C@H]2C(=O)O[C@@H](C)[C@H](NC(=O)[C@H](Cc3cc(F)cc(F)c3)NC(=O)Nc3ccc(Cl)cc3F)C(=O)N3C[C@H](O)C[C@H]3C(=O)N3CCN(C)C[C@H]3C(=O)N[C@@H](C)C(=O)N2C1`, for which the growth was 11.5% (inactive). As for `CCOc1cc2ncc(C#N)c(Nc3ccc(F)c(Cl)c3)c2cc1NC(=O)CC1CCSS1` (centres undefined), the figure is -74.2% (active); as for `COc1ccc(/C=C2\COc3ccc(O)cc3C2=O)c(OC)c1OC`, 48.8% (inactive); as for `COc1ccc(/C=C2\Oc3cc(OCCN4CCCC4)ccc3C2=O)c(OC)c1`, 86.5% (inactive).

On to `CC(=O)/C=C/c1cc2cc(Cl)ccc2[nH]c1=O`, for which the growth is 82.9% (inactive).

For the compound `COc1ccc2nc(Cl)c(/C=C3\CC(c4ccccc4)=NN(c4ccccc4)C3=O)cc2c1`, the growth is 74.9% (inactive). As for `NC(=O)C1=C[C@H]2[C@H]3C=C[C@@]2(O)C(=O)O[C@@H]3O1`, the figure is -5.42% (active); as for `CCCCCCCCCCCCN1C(C)=CS/C1=C\C=C\c1scc(C)[n+]1CCCCCCCCCCCC`, -23% (active); as for `CCN(CC)c1ccc(C=O)c(OCc2cn(CC(=O)Nc3ccc(Cl)cc3)nn2)c1`, 63.5% (inactive). Take `COc1ccc(C(=O)c2cc3c(N)c(C(=O)Nc4cccc(Br)c4C)sc3nc2C)cc1`: the growth is -1.96% (active).

As for `N#Cc1nc(-c2ccccc2)oc1N1CC[C@@H](CO)C1`, the growth was 95.2% (inactive). With `CCN(CC)CCCC(Nc1c2ccc(Cl)cc2nc2ccc(OC)cc12)c1ccncc1` (centres undefined), the growth is 88.5% (inactive).

On to `O=C(Cn1cc(CN2C(=O)c3ccccc3S2(=O)=O)nn1)Nc1nc2ccccc2s1`, for which the growth is 130% (inactive). Take `Cc1cc(C(=O)Nc2sc3c(c2C(N)=O)CCC(=O)C3)ccc1OCCN1CCCCC1`: the growth is 112% (inactive). Turning to `c1ccc2c(c1)Oc1ccccc1C2C1c2ccccc2Oc2ccccc21`, the growth is 107% (inactive). Turning to `N#CCCN1C(=O)CCC1C(=O)O` (centres undefined), the growth was 103% (inactive). As to `Cc1c2c(cc3c1[nH]c1ccccc13)C=NCC2`, the growth was 80.2% (inactive).

As for `CSC(=N\N=C\c1ccc(N(C)C)cc1)/N=C/N(C)C`, the growth was 83.5% (inactive). Take `CC(=O)CC(=O)SC1=NCCS1`: the growth was 124% (inactive).

The values above are taken from PubChem BioAssay (NCI).
